Chlamy TAG – inducers of triacylglycerol accumulation in Chlamydomonas reinhardtii algae; Chlamydomonas reinhardtii TAG, Nile Red fluorescence, 72 h; calls only at 10 µM (by protocol); 44,000 tested, 0.84% active; AID 1159537; call rule not given here;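 note: hits raise Nile Red signal meaning more stored TAG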
The depositor's hits bear a star; i = inactive; + = active, no number. The full list was thinned out, with hits kept by preference.

SMILES | Chlamy TAG
COc1ccc(/C=C(\C#N)c2nc(C3CC3)cs2)cc1OCc1ccccc1 | i
C1=CC2CC1CC2CN1CCN(c2ccccc2)CC1 (stereo not given) | +
O=C(NC(c1ccccc1)c1ccccc1)c1ccccc1F | i
COc1ccc(NC(=O)c2cccc(S(=O)(=O)Nc3cccc([N+](=O)[O-])c3)c2)cc1 | i
Cc1ccc(C(=O)Nc2ccc(S(=O)(=O)Nc3nccs3)cc2)cc1Br | i
O=[N+]([O-])c1ccc(OCC(O)CN(C2CCCCC2)C2CCCCC2)cc1 (stereo not given) | i
O=C(O)C1CC=CCC1C(=O)Nc1ccc(F)cc1F (stereo not given) | +
COc1cccc(-c2nnc(NC(=O)Nc3ccc(Cl)cc3)s2)c1 | i
COc1ccccc1N1CCN(C2CCN(Cc3ccc4c(c3)OCO4)CC2)CC1 | i
COc1ccccc1CN1CCN(Cc2ccc3c(c2)OCO3)CC1 | i
COc1cc(C)ccc1OCCOc1ccccc1C | i
COc1ccc(NC(=O)COc2ccc3c(=O)c(-c4ccc(F)cc4)coc3c2)cc1 | i
O=S(=O)(c1ccc(Br)cc1)n1cccn1 | i
CN1CCN(CC#CC=C(c2ccccc2)c2ccccc2)CC1 | +
CC(C)Oc1ccc(C(O)=C2C(=O)C(=O)N(CCN(C)C)C2c2cccs2)cc1 (stereo not given) | i
O=S(=O)(c1ccc(Cl)cc1)N1CCN(C2CCCC2)CC1 | i
CN(c1ccc(C(=O)Nc2ccccc2C(=O)N2CCCC2)cc1)S(=O)(=O)c1ccccc1 | i
COc1ccccc1NC(=O)N1CCN(c2ccccn2)CC1 | +
CN1CCC(N(C)Cc2cccs2)CC1 | i
CS(=O)(=O)N(CC(=O)Nc1cccc(F)c1)c1ccc(Cl)cc1 | i
C=CCc1ccccc1OCC(O)CN1C(C)CCCC1C (stereo not given) | i
CN(C)c1ccc(C2NS(=O)(=O)N=C2N)cc1 (stereo not given) | i
COc1cc([N+](=O)[O-])c(OC)cc1NS(=O)(=O)c1ccccc1 | i
O=C(Nc1ccc(NS(=O)(=O)c2ccccc2)cc1)c1ccccc1 | i
Cc1ccc(C(=O)Nc2cccc(Cl)c2Cl)cc1 | i
SMILES | Chlamy TAG
O=[N+]([O-])c1ccccc1S(=O)(=O)N1CCN(C2CCN(Cc3ccccc3)CC2)CC1 | +
O=C(c1ccc(CN2CCC(Cc3ccccc3)CC2)cc1)N1CCCC1 | i
O=C1C(=O)N(CCO)C(c2cccc(F)c2)C1=C(O)c1ccc(Br)cc1 (stereo not given) | i
O=C(Nc1ccc2c(c1)OCCO2)c1cc(S(=O)(=O)N2CCCCCC2)ccc1Cl | i
CCOc1ccc(C2=CSC3=NCCN23)cc1 | +
C1=CC2CC1CC2CN1CCN(Cc2ccco2)CC1 (stereo not given) | +
CN1CCN(Cc2ccc(-c3ccccc3Cl)o2)CC1 | +
c1ccc(CN2CCN(C3C4CC5CC(C4)CC3C5)CC2)cc1 (stereo not given) | i
CCOc1ccc(CN(C)C2CCN(C)CC2)cc1 | i
O=C(Nc1ccccc1[N+](=O)[O-])C(c1ccccc1)c1ccccc1 | i
O=C(Nc1cccc(NC(=O)c2ccccc2F)c1)c1cccs1 | i
COc1cc2c(cc1OC)CN(c1ncccn1)CC2 | i
Fc1ccccc1OCCN1CCOCC1 | i
Cc1ccc(C(=O)NCCCc2ccccc2)o1 | i
COc1ccc(C)cc1NC(=O)C(c1ccccc1)c1ccccc1 | i
COc1cccc(C(C)NC(=O)c2cnccn2)c1 (stereo not given) | i
O=C(O)C1(C#Cc2ccccc2)C2CCCCC21 (stereo not given) | i
O=C(Nc1cccc([N+](=O)[O-])c1)C(Cc1ccccc1)N1C(=O)C2C3C=CC(C3)C2C1=O (stereo not given) | i
CC(=O)c1ccc2c(c1)c1cc(Cl)ccc1n2C | i
O=S(=O)(c1ccc(Cl)c(Cl)c1Cl)N1CCN(c2ccc(F)cc2)CC1 | +
COc1cc(CN(C)C(c2ccccc2)c2nnnn2-c2ccccc2C)cc(OC)c1OC (stereo not given) | i
NC(=Nc1nc2ccccc2o1)NC(=O)c1ccccc1[N+](=O)[O-] | i
CN1CCN(C2C3CC4CC(C3)CC2C4)CC1 (stereo not given) | +
COCC(=O)Nc1nnc(C(C)(C)C)s1 | i
O=C(c1ccc([N+](=O)[O-])cc1)N1CCN(CCO)CC1 | i
SMILES | Chlamy TAG
O=C(NCc1ccccn1)c1ccccc1F | i
CC(C)(C)C1CCc2c(sc(NC(=O)c3ccco3)c2C(=O)N2CCOCC2)C1 (stereo not given) | i
CC(=O)c1ccc(OCC(O)CN2CCN(c3cccc(Cl)c3)CC2)cc1 (stereo not given) | i
CC1(C)CC(NC(=O)c2cncc(Br)c2)CC(C)(C)N1 | i
COc1ccccc1N1CCN(C(=O)Nc2ccccc2Cl)CC1 | i
COc1ccc(C=C(C#N)c2nc(-c3cccs3)cs2)cc1OC | i
CCOc1cccc(CN2CCC(C(=O)N(CCO)Cc3ccccc3)CC2)c1O | i
COc1ccc(Cl)cc1S(=O)(=O)Nc1ccccc1C(=O)O | i
N#C/C(=C/c1ccc(O)cc1)c1nc(-c2ccc(Cl)c(Cl)c2)cs1 | i
CC(O)CNCCNc1c(Cl)cccc1[N+](=O)[O-] (stereo not given) | i
O=C(O)CCC(=O)Nc1nnc(-c2cccs2)s1 | i
OC(COc1ccc(Br)cc1)CN1CCCCCC1 (stereo not given) | +
Cc1ccc(S(=O)(=O)N(CC(=O)NCc2cccnc2)Cc2ccccc2F)cc1 | i
CCSc1ccc(C(=O)Nc2ccc(Cc3ccncc3)cc2)cc1[N+](=O)[O-] | +
COc1ccc(NC2=C(N(C)C)C(=O)c3ccccc3C2=O)cc1 | i
c1ccc(CN2CCN(c3nnnn3-c3ccccc3)CC2)cc1 | i
N#Cc1conc1-c1c[nH]c2ccccc12 | i
Cc1cc(N2CCCCC2)nc(N)n1 | i
O=C(NC1CCN(Cc2ccccc2)CC1)c1sc2ccccc2c1Cl | i
CC1CN(C(=O)C(Cl)Cl)C(C)CN1C(=O)C(Cl)Cl (stereo not given) | i
Cc1cc(OCc2nc(-c3cccnc3)no2)cc(C)c1Br | i
COc1ccc(C(=O)N2CCN(C3C4CC5CC(C4)CC3C5)CC2)cc1 (stereo not given) | i
CCOc1ccc(C(=O)N2CCN(c3ccc([N+](=O)[O-])c(NC4CC4)c3)CC2)cc1 | i
COc1ccc(OCC(=O)Nc2cc(OC)c(OC)cc2C(=O)O)cc1 | i
COc1ccc(CNC(=O)CSc2nnc(-c3cccc(OC)c3)n2C)cc1 | i
SMILES | Chlamy TAG
N#Cc1c(-n2ncnc2-c2ccc(F)cc2)sc2c1CCCC2 | i
COc1cccc(CN2CCN(C(=O)C(c3ccccc3)c3ccccc3)CC2)c1OC | i
Clc1ccc(N2CCN(Cc3ccsc3)CC2)cc1 | +
CC1(C)CC(=O)c2nc(N)sc2C1 | i
COc1ccc(CCNC(=O)c2ccc(Br)o2)cc1 | i
CN1CCC(N(C)Cc2ccc(Cl)c(Cl)c2)CC1 | i
CN1CCN(CCOc2ccc(C(C)(C)c3ccccc3)cc2)CC1 | +
O=C(CN1CCN(Cc2ccccc2)CC1)Nc1nccs1 | i
COc1cccc(N2CCN(C3CCC(C)C3)CC2)c1 (stereo not given) | i
Cc1ccc(CN2CCCC(CO)C2)cc1 (stereo not given) | +
Cc1ccc(OCC(=O)Nc2cccc([N+](=O)[O-])c2C)c(Br)c1 | i
COc1cc(-c2ccc(NC(=O)c3ccco3)c(OC)c2)ccc1NC(=O)c1ccco1 | +
COc1ccc(CNC2CCCC2)cc1OC | i
COc1ccc(S(=O)(=O)N(Cc2ccccc2)c2ccccc2C(=O)N2CCN(C)CC2)cc1 | i
CCC(=O)c1ccc(N2CCN(C(C)=O)CC2)c(F)c1 | i

Assay outcomes: PubChem, DiRusso Lab, Biochemistry Department, University of Nebraska
